Test results reported in PubChem BioAssay (EPA / NIEHS).
The source made the active and inactive calls. How the source made its calls: active means hit-call score of the fitted dose curve at least 0.9, where 1 is the maximum; inactive means score below 0.9.

Columns and labels:
[1] = ATG_GLI_CIS: Attagene CIS-FACTORIAL HepG2 Assay for human Zinc Finger Protein GLI1 (AID 2282945); conditions: HepG2, Attagene cis-factorial reporter mRNA, GLI element; actives raise or lower the signal
Method in brief: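 HepG2 cells transiently transfected with cis-promoter multiplexed reporter units report endogenous transcription factor activity. After 24 h chemical exposure, reporter mRNA was quantified by RT-PCR, 6-FAM labelling, HpaI digestion and capillary electrophoresis, with bidirectional fitting against DMSO.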

[2] = ATG_GRE_CIS: Attagene CIS-FACTORIAL HepG2 Assay for human Glucocorticoid Response Elements (GRE) (AID 2282947); conditions: HepG2 GRE cis-reporter, Attagene multiplex mRNA; actives raise or lower the signal
Method in brief: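 Cells (HepG2) bearing transfected cis-promoter reporter transcription units were treated with chemical for 24 hours. Reporter mRNA was measured via RT-PCR with capillary electrophoresis, and activity was fitted in both directions relative to DMSO.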

[3] = ATG_ISRE_CIS: Attagene CIS-FACTORIAL HepG2 Assay for human Interferon Regulatory Factor 1 (IRF1) binding to an Interferon-Stimulated Response Element (ISRE) (AID 2282948); conditions: HepG2 ISRE cis-reporter (Attagene), mRNA transcription readout; actives raise or lower the signal
Method in brief: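 Uses HepG2 liver cells transfected with cis-regulated reporters and measures mRNA 24 h post-dosing through RT-PCR, primer-extension labelling and capillary electrophoresis, with DMSO as negative control.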

[4] = ATG_M_32_CIS: Attagene CIS-FACTORIAL HepG2 Assay for M32 Transcription Factor (Internal Marker) (AID 2282949); conditions: HepG2 Attagene cis-factorial M32 reporter, mRNA; actives raise or lower the signal;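 further: background control marker of the multiplexed CIS panel rather than a real target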
Method in brief: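 HepG2 human liver cells transiently transfected with cis-promoter-driven multiple reporter transcription units, dosed 24 h. Reporter mRNA quantified by RT-PCR, FAM-labelled primer extension, HpaI digest and capillary electrophoresis; bidirectional fit versus DMSO baseline.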

[5] = ATG_M_06_CIS: Attagene CIS-FACTORIAL HepG2 Assay for M06 Transcription Factor (Internal Marker) (AID 2282950); conditions: HepG2 Attagene CIS-FACTORIAL M06 internal marker reporter; actives raise or lower the signal
Method in brief: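 Measured 24 h post-dosing in transiently transfected HepG2 cells, this internal-marker endpoint reports reporter mRNA via RT-PCR with fluorescent primer extension and capillary electrophoresis. DMSO served as negative control and baseline for bidirectional fitting.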

[6] = biological target: Hypoxia-inducible factor 1-alpha (Homo sapiens) (UniProt Q16665); assay: ATG_HIF1a_CIS: Attagene CIS-FACTORIAL HepG2 Assay for human Hypoxia Inducible Factor 1 (HIF1A) (AID 2282951); conditions: HepG2 Attagene cis-factorial HIF1a reporter transcription; actives raise or lower the signal
Method in brief: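 Transient MRTU transfection of human HepG2 liver cells, 24 h compound treatment, then total RNA isolation, oligo(dT) reverse transcription, PCR amplification, fluorescent labelling and capillary electrophoresis of reporter fragments. Gain or loss relative to DMSO.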

[7] = biological target: Hepatocyte nuclear factor 6 (Homo sapiens) (UniProt Q9UBC0); assay: ATG_HNF6_CIS: Attagene CIS-FACTORIAL HepG2 Assay for human Hepatocyte Nuclear Factor 6 (HNF6) (AID 2282952); conditions: HepG2 Attagene cis-factorial HNF6 reporter transcription; actives raise or lower the signal
Method in brief: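 Using cis-element reporters in HepG2 liver cells, the assay tracks endogenous factor-driven transcription 24 h post-dosing. Signal comes from 6-FAM-labelled, HpaI-digested RT-PCR fragments, with gain or loss scored against DMSO.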

[8] = biological target: Heat shock factor protein 1 (Homo sapiens) (UniProt Q00613); assay: ATG_HSE_CIS: Attagene CIS-FACTORIAL HepG2 Assay for human Heat Shock Transcription Factor 1 (HSE) (AID 2282953); conditions: HepG2 HSE cis-reporter, Attagene RNA transcription; actives raise or lower the signal
Method in brief: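 Reporter mRNA induction in HepG2 is measured 24 h after dosing, using transiently transfected multiplexed cis-regulated reporter units. Signal comes from capillary electrophoresis of labelled RT-PCR products, with DMSO as negative control.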

[9] = ATG_MRE_CIS: Attagene CIS-FACTORIAL HepG2 Assay for human Metal Responsive Element (MRE) (AID 2282954); conditions: HepG2 MRE cis-reporter transcription, Attagene multiplex; actives raise or lower the signal
Method in brief: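 Cells were transfected with cis-promoter reporter transcription units, then dosed for 24 h. RNA was reverse-transcribed, amplified, fluorescently labelled and resolved by capillary electrophoresis, and activity was fitted in both directions relative to DMSO.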

Chain of Heat shock factor protein 1 (Homo sapiens) (Q00613 whole entry, looked up): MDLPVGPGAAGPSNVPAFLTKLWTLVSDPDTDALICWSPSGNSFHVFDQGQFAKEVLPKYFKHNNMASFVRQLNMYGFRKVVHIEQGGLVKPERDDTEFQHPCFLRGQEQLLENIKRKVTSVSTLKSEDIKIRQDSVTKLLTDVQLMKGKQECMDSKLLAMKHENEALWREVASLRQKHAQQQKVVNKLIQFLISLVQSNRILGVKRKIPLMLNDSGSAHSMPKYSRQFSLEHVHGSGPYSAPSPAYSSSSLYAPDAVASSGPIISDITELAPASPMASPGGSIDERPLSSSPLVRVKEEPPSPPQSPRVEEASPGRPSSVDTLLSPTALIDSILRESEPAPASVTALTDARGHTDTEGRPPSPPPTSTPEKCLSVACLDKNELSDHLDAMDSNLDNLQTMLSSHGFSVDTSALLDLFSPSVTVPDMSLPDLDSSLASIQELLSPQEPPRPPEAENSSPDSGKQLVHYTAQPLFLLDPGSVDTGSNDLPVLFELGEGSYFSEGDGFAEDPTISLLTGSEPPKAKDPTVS
Chain of Hypoxia-inducible factor 1-alpha (Homo sapiens) (Q16665 whole entry, looked up, the tested form may be a part): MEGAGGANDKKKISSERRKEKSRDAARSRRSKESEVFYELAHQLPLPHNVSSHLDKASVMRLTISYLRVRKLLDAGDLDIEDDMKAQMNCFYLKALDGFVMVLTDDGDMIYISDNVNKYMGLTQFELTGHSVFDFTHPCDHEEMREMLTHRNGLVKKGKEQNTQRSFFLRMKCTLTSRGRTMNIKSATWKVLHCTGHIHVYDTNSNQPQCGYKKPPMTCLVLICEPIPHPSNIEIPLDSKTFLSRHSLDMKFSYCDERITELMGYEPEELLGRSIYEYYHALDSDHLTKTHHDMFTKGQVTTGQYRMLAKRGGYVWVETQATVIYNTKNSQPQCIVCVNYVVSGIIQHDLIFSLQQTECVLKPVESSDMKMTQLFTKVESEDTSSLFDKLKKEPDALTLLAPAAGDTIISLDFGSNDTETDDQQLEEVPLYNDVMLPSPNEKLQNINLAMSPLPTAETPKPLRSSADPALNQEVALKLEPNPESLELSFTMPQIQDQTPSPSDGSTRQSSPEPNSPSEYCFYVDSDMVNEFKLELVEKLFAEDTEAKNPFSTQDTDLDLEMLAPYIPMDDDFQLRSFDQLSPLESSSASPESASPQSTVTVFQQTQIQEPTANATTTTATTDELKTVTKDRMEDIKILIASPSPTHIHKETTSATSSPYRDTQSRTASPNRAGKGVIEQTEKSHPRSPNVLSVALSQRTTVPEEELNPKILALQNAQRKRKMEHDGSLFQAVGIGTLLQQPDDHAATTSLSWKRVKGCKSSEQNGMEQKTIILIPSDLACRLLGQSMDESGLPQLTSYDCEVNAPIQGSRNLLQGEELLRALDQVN
Chain of Hepatocyte nuclear factor 6 (Homo sapiens) (Q9UBC0 whole entry, looked up, the tested form may be a part): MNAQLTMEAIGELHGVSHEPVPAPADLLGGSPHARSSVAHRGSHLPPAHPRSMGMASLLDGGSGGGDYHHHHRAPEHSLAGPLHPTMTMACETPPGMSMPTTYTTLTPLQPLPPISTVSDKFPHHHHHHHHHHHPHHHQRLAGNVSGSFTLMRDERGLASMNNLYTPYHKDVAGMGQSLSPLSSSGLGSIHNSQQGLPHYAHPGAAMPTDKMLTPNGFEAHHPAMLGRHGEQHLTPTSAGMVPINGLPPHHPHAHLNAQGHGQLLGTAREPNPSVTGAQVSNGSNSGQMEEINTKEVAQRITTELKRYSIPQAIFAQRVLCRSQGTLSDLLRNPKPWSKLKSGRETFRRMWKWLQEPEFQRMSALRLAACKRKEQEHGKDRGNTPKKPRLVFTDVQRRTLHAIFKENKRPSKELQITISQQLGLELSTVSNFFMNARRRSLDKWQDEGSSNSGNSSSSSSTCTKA

SMILES	outcome [1]	outcome [2]	outcome [3]	outcome [4]	outcome [5]	outcome [6]	outcome [7]	outcome [8]	outcome [9]	AC50 [8]	AC50 [9]	AC50 [3]	AC50 [6]	AC50 [1]	AC50 [2]	AC50 [4]
CC(=O)OC/C=C(/C)CCC=C(C)C	inactive	inactive	inactive	inactive	inactive	inactive	inactive	inactive	inactive	–	–	–	–	–	–	–
CC(C)c1cccc(C(C)C)c1N	inactive	inactive	inactive	inactive	inactive	inactive	inactive	inactive	inactive	–	–	–	–	–	–	–
CC=C(C)C(C)=O	inactive	inactive	inactive	inactive	inactive	inactive	inactive	inactive	inactive	–	–	–	–	–	–	–
CC(Cl)COP(=O)(OCC(C)Cl)OCC(C)Cl (stereo not given)	inactive	inactive	inactive	inactive	inactive	inactive	–	inactive	inactive	–	–	–	–	–	–	–
Cc1c(C(=O)c2c[nH]n(C)c2=O)ccc(S(C)(=O)=O)c1C1=NOCC1	inactive	inactive	inactive	inactive	inactive	inactive	inactive	inactive	inactive	–	–	–	–	–	–	–
CC(C)CCCCCOC(=O)CS	inactive	inactive	inactive	inactive	inactive	inactive	inactive	–	inactive	–	–	–	–	–	–	–
CC1C(C)(C)C2=C(C(=O)CCC2)C1(C)C (stereo not given)	inactive	inactive	inactive	inactive	inactive	inactive	inactive	–	inactive	–	–	–	–	–	–	–
CC(C)(O)Cc1ccccc1	inactive	inactive	inactive	inactive	inactive	inactive	inactive	inactive	inactive	–	–	–	–	–	–	–
O=C(Nc1ccccc1)c1cc(Cl)ccc1O	inactive	inactive	inactive	inactive	inactive	inactive	inactive	–	–	2.93 µM (active)	23.9 µM (active)	–	–	–	–	–
CCCCNS(=O)(=O)c1ccc(C)cc1	inactive	inactive	inactive	inactive	inactive	inactive	inactive	inactive	inactive	–	–	–	–	–	–	–
C=CC(=O)OCCCCCCOC(=O)C=C	inactive	inactive	–	inactive	inactive	inactive	inactive	–	–	180 µM (active)	52.4 µM (active)	75.3 µM (active)	–	–	–	–
Oc1ccc(-c2ccccc2)c(Cl)c1	inactive	inactive	inactive	inactive	inactive	–	inactive	–	–	–	52.9 µM (active)	–	8.12 µM (active)	–	–	–
Fc1ccc(Br)cc1	inactive	inactive	inactive	inactive	inactive	inactive	inactive	inactive	inactive	–	–	–	–	–	–	–
Cc1ccc2c(c1)CCCN2	inactive	inactive	inactive	inactive	inactive	inactive	inactive	–	inactive	–	–	–	–	–	–	–
O=C1c2ccccc2C(=O)c2cc(S(=O)(=O)O)ccc21	inactive	inactive	inactive	inactive	inactive	inactive	inactive	–	inactive	–	–	–	–	–	–	–
C[Si](C)(C)N[Si](C)(C)C	inactive	inactive	inactive	inactive	inactive	inactive	inactive	inactive	inactive	–	–	–	–	–	–	–
O=C1CCCCC1C1CCCCC1 (stereo not given)	inactive	inactive	inactive	inactive	inactive	inactive	–	inactive	inactive	–	–	–	–	–	–	–
C=CCCCCCCCCO	inactive	inactive	inactive	inactive	inactive	inactive	inactive	–	inactive	–	–	–	–	–	–	–
CC(=O)CC(=O)Nc1ccccc1C	inactive	inactive	inactive	inactive	inactive	inactive	inactive	–	inactive	–	–	–	–	–	–	–
CC(C)CC(=O)OCc1ccccc1	inactive	inactive	inactive	inactive	inactive	inactive	–	inactive	inactive	–	–	–	–	–	–	–
CCCCOCCOC(=O)COc1ccc(Cl)cc1Cl	inactive	inactive	inactive	inactive	inactive	inactive	inactive	inactive	inactive	–	–	–	–	–	–	–
CCCCCC[C@@H](O)C/C=C\CCCCCCCC(=O)OCC(O)CO (stereo not given in full)	–	–	inactive	–	inactive	–	inactive	–	–	184 µM (active)	144 µM (active)	–	67.2 µM (active)	143 µM (active)	149 µM (active)	160 µM (active)
COC(C=C(C)CCC=C(C)C)OC	inactive	inactive	inactive	inactive	inactive	inactive	inactive	inactive	inactive	–	–	–	–	–	–	–
CC/C=C\C/C=C\C/C=C\CCCCCCCC(=O)OC	inactive	inactive	inactive	inactive	inactive	–	inactive	–	inactive	74.9 µM (active)	–	–	34 µM (active)	–	–	–
c1ccc(-c2nc3ccccc3[nH]2)cc1	inactive	inactive	inactive	inactive	inactive	inactive	inactive	inactive	inactive	–	–	–	–	–	–	–
CCCSSCCC	inactive	inactive	inactive	inactive	inactive	inactive	–	inactive	inactive	–	–	–	–	–	–	–
N#Cc1ccc(C2CCCc3cncn32)cc1 (stereo not given)	inactive	inactive	inactive	inactive	inactive	inactive	inactive	inactive	inactive	–	–	–	–	–	–	–
O=C(O)C1CCC(C(=O)O)CC1 (stereo not given)	inactive	inactive	inactive	inactive	inactive	inactive	–	inactive	inactive	–	–	–	–	–	–	–
